Pf growth 96h: Primary qHTS for delayed death inhibitors of the malarial parasite plastid, 96 hour incubation | P. falciparum luciferase reporter growth, 96 h | AID 504834, 2011 | Potency, µM (series often up to 28.7 µM), without a hit: top-dose activity change, negative = inhibition, actives largely listed as inhibitors | 320,000 tested, 6.9% active; also: potency is read from the fitted curve at half-maximal effect; % is scaled to controls: 0 for no effect and ±100 for the full control effect
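Infected RBCs, 2% Hct / 0.05% parasitemia final; luciferase-reporter P. falciparum; cpd 96 h, 37 C, 5% CO2; luciferase detection reagent; luminescence.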
Shiga toxin inh: A qHTS for Small Molecule Inhibitors of Shiga Toxin; AID 2315, 2010; 290,000 tested, 9.2% active; inhibition, % at 38.7 µM; Vero cells, Shiga toxin protein synthesis inhibition reporter; in the data active = inhibition mostly above about 28%, no sharp cut-off; inactive = mostly below about 43%; also: 0% is about no effect
CHX counter: Cycloheximide Counterscreen for Small Molecule Inhibitors of Shiga Toxin; cell reporter, cycloheximide protein synthesis inhibition counterscreen; max response, %; 300,000 tested, 12% active; AID 2314, 2010; in the data active = max response mostly above about 13%, no sharp cut-off; inactive = mostly below about 14%; also: read at 38.3 µM for the half of the compounds with a filed dose; 0% is about no effect
NS1 inh: qHTS Assay for Inhibitors of Influenza NS1 Protein Function; Potency, µM (series often up to 46.1 µM), for inactives: top-dose activity, positive = more growth; 270,000 tested, 0.4% active; calls by dose curve; also: potency is read from the fitted curve at half-maximal effect; actives are rising curves; nearly all actives have a fitted effect of over 50% in size
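OD600 was taken as the measure of yeast growth restored by compound in an NS1-expressing S. cerevisiae strain. Cells had been washed out of glucose medium and diluted 1:100 into galactose -URA medium, pH 6.0.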
Pf growth 48h: Primary qHTS for delayed death inhibitors of the malarial parasite plastid, 48 hour incubation. P. falciparum luciferase growth in erythrocytes, 48 h. Potency, µM (top dose mostly 28.7 µM), for the others: top-dose activity change, negative = inhibition, usual class: inhibitors. 310,000 tested, 5.9% active; also: potency is read from the fitted curve at half-maximal effect; % is scaled to controls: 0 for no effect and ±100 for the full control effect
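Erythrocytes infected with P. falciparum carrying an integrated firefly luciferase reporter (2% hematocrit, 0.1% parasitemia final) were exposed to compounds in RPMI 1640 with 0.5% Albumax at 37 C, 5% CO2. Growth inhibition was scored as reduced luminescence.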
An asterisk follows results filed as active; i = inactive; ? = inconclusive; · = no result given; [ ] = dose if it differs, or a comment. Rows were chosen to be rich in hits. Some 21% of all compounds tested hit in one or more screens of this group. Unless noted, calls follow the shape of the dose curve; as a rule, active = well fitted inhibition curve with a large enough effect; inconclusive = small, poorly fitted or top-dose-only effect, or another doubt; inactive = no such curve, though single readings can be large or run the other way.

SMILES	Pf growth 96h	Shiga toxin inh	CHX counter	NS1 inh	Pf growth 48h
CCOC(=O)c1ccc(-c2ccc(C3Nc4ccccc4C(=O)N3O)o2)cc1 (stereo unspecified)	-89%	145*	33*	-29%	?
O=C(CCS(=O)(=O)c1ccc(Br)cc1)NC1CCCC1	-3%	-11	-5	10%	·
Brc1ccc(-c2nc(N/N=C/c3cccnc3)c3ccccc3n2)cc1	?	103*	32*	18%	·
O=C1/C(=N\S(=O)(=O)c2cccs2)C([n+]2ccccc2)=C([O-])c2ccccc21	?	-4	-5	3%	?
COc1ccc(NC(C)=O)cc1NC(=O)CSc1nnc(-c2ccccc2)n1N	16%	60*	18	0%	-7%
CCOc1cc(/C=N/N=C/c2ccc(O)c(OCC)c2)ccc1O	5%	21	11	3%	·
CCOc1ccc2nc(NC(=O)C3CCCN(S(=O)(=O)c4cccs4)C3)sc2c1 (stereo unspecified)	-14%	14	9	-44%	15µM*
CCOC(=O)c1c(C)[nH]c(C)c1C(=O)CSc1nnnn1-c1ccccc1	12µM*	-13	-1	-6%	·
CCOC(=O)C1=NN(c2ccc(C)cc2)CC1C(=O)OC (stereo unspecified)	5.9µM*	-2	5	6%	12%
COc1ccc2cc(C(=O)OC(C)C)sc(=O)c2c1OC	33%	30*	14*	-9%	-18%
O=C(CCl)Nc1ccc(N2CCCCCC2)cc1	?	58	20*	-36%	?
Cc1ccc(-n2nnnc2SCC(=O)Nc2ccc3c(c2)COC3=O)cc1C	·	-4	17*	8%	-3%
Cc1ccc2oc(=O)c3cnn(CC(=O)N4CCCc5ccccc54)c3c2c1	-17%	3	-1	-20%	9%
CCOC(=O)/C(C#N)=C/c1c[nH]c2ccccc12	13%	81*	28*	-6%	47%
COc1ccc(/C=C(\NC(=O)c2cccs2)C(=O)NN)cc1OC	8%	-10	3	12%	-7%
O=C(CSc1ccc(F)cc1)NC12CC3CC(CC(C3)C1)C2	?	39	37*	-11%	-18%
O=C(NCCN1CCOCC1)c1ccc(Cl)c(S(=O)(=O)N2CCCC2)c1	54%	-3	6	4%	?
CC(=C/c1ccccc1)/C=N/NC(=O)c1ccc2nc[nH]c2c1	?	51*	17*	11%	38%
CC(C)c1ccc(C(=O)Nc2ccc(CN3CCOCC3)cc2)cc1	?	55*	23*	-5%	4%
Cc1sc2ncnc(NCC(c3ccccc3)N(C)C)c2c1C (stereo unspecified)	?	-19	-3	-6%	-17%
CCCCCN(C(=O)CCC(=O)OCc1cccc(C)c1)c1c(N)n(CCCC)c(=O)[nH]c1=O	?	·	·	·	-1%
Cc1ccc(-c2nc(NCCN3CCOCC3)c3ccccc3n2)cc1	4.1µM*	-6	1	-18%	·
CCC(C)(C)n1nnnc1C(c1ccc(C)cc1)N(Cc1ccco1)Cc1cccs1 (stereo unspecified)	·	20	9	11%	4.7µM*
Cc1cc(NC(=O)CSc2nnc(C)n2C)no1	3%	-5	-4	5%	34%
COc1cc(/C=C2/C(=N)N3C(SC)=NSC3=NC2=O)ccc1OC(=O)c1ccco1	?	84	29*	0%	13%
SMILES	Pf growth 96h	Shiga toxin inh	CHX counter	NS1 inh	Pf growth 48h
Cc1ccc(CNC(=O)CCC2CCCN(C(=O)CCC(F)(F)F)C2)o1 (stereo unspecified)	8.3µM*	-2	-3	4%	-1%
N#C/C(=N\Nc1ccccc1)C(=N)N1CCCCCC1	479%	71*	38*	-5%	199%
Cc1ccc2[nH]c(CCN(C)C)c(CN3CCOCC3)c2c1	2.3µM*	·	·	·	13µM*
COc1cc(N)ccc1NC(=O)c1cc2ccccc2o1	?	64*	42*	13%	133%
CC(C)C(O)C1CCN(Cc2nc(-c3cccs3)no2)CC1 (stereo unspecified)	?	22	-2	-8%	?
NC1=NC([S][Hg][c]2ccc(N)cc2)c2ncn([C@@H]3O[C@H](CO)[C@@H](O)[C@@H]3O)c2N1 (stereo partly specified)	·	·	·	-31%	·
CN(C)c1ccc(C(CNS(=O)(=O)c2ccc3ccccc3c2)c2c[nH]c3ccccc23)cc1 (stereo unspecified)	26%	27	23*	?	7%
O=C(Nc1ccc([N+](=O)[O-])cc1)Nc1ccon1	14%	-5	-1	-3%	-6%
O=c1[nH]c2ccccc2n1CCC1CCCCC1	·	23	47*	-156%	23%
S=C(NCCc1ccccn1)Nc1ccccc1	54%	34*	22*	·	14%
COC(=O)c1sccc1-c1ccc(C(=O)Nc2cccnc2)o1	i	127*	39*	-2%	101%
COC(=O)/C(C#N)=C/c1c(N2CCN(Cc3ccc4c(c3)OCO4)CC2)nc2c(C)cccn2c1=O	?	19	-2	3%	?
CCOC(=O)N1CCC(N2Cc3cccc(C(=O)NC(C)c4ccc5c(c4)OCCO5)c3C2=O)CC1 (stereo unspecified)	-14%	-23	-8	-19%	·
Cc1n[nH]c(=O)nc1NCc1ccc(Cl)cc1	21%	-19	-3	4%	-4%
COc1cc(Nc2cccc[n+]2C)cc(OC)c1OC	20%	-3	-2	1%	3%
CCOc1ccc(S(=O)(=O)N2CCN(C(=O)c3oc4ccc(OC)cc4c3C)CC2)cc1	?	·	·	·	10µM*
CCN(CC)S(=O)(=O)c1cccc(NC(=O)/C=C/c2cccc([N+](=O)[O-])c2)c1	-15%	10	-2	-1%	21%
O=C(Nc1ccccc1)Nc1nncs1	-14%	-5	-4	-7%	20%
Cc1cc(NC(=O)COC(=O)COc2ccc3c4c(c(=O)oc3c2)CCC4)no1	-7%	-6	-3	-12%	2%
COC(=O)c1ccccc1NC(=O)CNC(=O)c1ccc(OC)cc1	?	4	-1	-7%	1%
Cc1ccc(N2CC(C(=O)NC3CCC(C)CC3)CC2=O)cc1 (stereo unspecified)	?	3	-2	9%	5%
CN(C(=O)c1ccco1)c1nc(-c2ccccc2)cs1	?	36*	38*	-6%	276%
Clc1ccc2nc(N3CCNCC3)nc(-c3ccccc3)c2c1	9%[5.75 µM]	-17	-1	9%	12µM*
Cn1cccc1Cc1nnc(SCC(=O)Nc2ccccc2F)n1-c1ccc(F)cc1	?	-6	-4	10%	13µM*

Compound activity: PubChem, National Center for Advancing Translational Sciences (NCATS)
